{
  "source": "PubChem BioAssay AID1063",
  "about": "(University of Pittsburgh Molecular Library Screening Center, 2008)",
  "note": "Hit rate of the full screen: of about 200,000 compounds, about 18,000 (9%) were called active. Many of the other results were omitted from the sample, so actives are more common in it than they were. Values without a mark were called inactive. Cut-off read from the data, not from the text of the source: active = inhibition above about 50%; inactive = the rest.",
  "data": [
    {"assay": "Leishmania major promastigote growth inhibition, primary screen (AID 1063);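 note: promastigotes grown with compound for 44 hours at 28 °C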", "details": "Leishmania major promastigotes, resazurin fluorescence viability; at 10 µM; active compounds read high", "values": [
      {"compound": "Cc1ccc(Nc2ccc(C(N)=O)cc2[N+](=O)[O-])cc1", "inhibition": "-4.3%"},
      {"compound": "COc1ccc2c(CN3CCN(S(=O)(=O)c4cccs4)CC3)cc(=O)oc2c1", "inhibition": "2.99%"},
      {"compound": "COc1ccc(Cl)cc1NC(=O)NC(C)C(C)(C)C", "note": "(stereo unspecified)", "inhibition": "16.3%"},
      {"compound": "NS(=O)(=O)c1ccc(N2C(=O)C3C4CC(C(Br)C4Br)C3C2=O)cc1", "note": "(stereo unspecified)", "inhibition": "-1.02%"},
      {"compound": "COc1ccccc1NC(=O)/C=C/C(N)=O", "inhibition": "59.7% (active)"},
      {"compound": "CSCCC(Nc1ccc(S(=O)(=O)N2CCOCC2)cc1[N+](=O)[O-])C(=O)OCC(=O)N(C(C)C)C(C)C", "note": "(stereo unspecified)", "inhibition": "6.07%"},
      {"compound": "N#C/C(=C1\\CCCN1)c1nc(-c2ccccc2)cs1", "inhibition": "4.05%"},
      {"compound": "CCOc1cc(NC(=S)NCCCN(C)C)c(OCC)cc1NC(=O)C1CC1", "inhibition": "-0.62%"},
      {"compound": "O=C(N/N=C/c1ccco1)c1ccc(NC(=O)C2CC2)cc1", "inhibition": "5.98%"},
      {"compound": "COC(=O)/C(NC(C)=O)=C(\\C)c1ccc(Cl)cc1", "inhibition": "0.11%"},
      {"compound": "CC(=O)NCC(=O)N(Cc1ccco1)C1(C(=O)NC2CCCC2)CCCCC1", "inhibition": "1.81%"},
      {"compound": "Cc1nn(C)c(C)c1CN(C(=O)CCc1nnc(Cc2c[nH]c3ccccc23)o1)C(C)C", "inhibition": "-4.01%"},
      {"compound": "C=CCC(C(=O)c1ccccc1)[N+](C)(C)CC=C", "note": "(stereo unspecified)", "inhibition": "-3.06%"},
      {"compound": "CCOC(=O)C1(S(=O)(=O)c2ccc(Cl)cc2)CCN(Cc2ccccc2)CC1", "inhibition": "29.3%"},
      {"compound": "COc1ccc(NC(=S)NC2CCS(=O)(=O)C2)cc1", "note": "(stereo unspecified)", "inhibition": "6.02%"},
      {"compound": "Cc1ccc(N2C(=O)C(CC(=O)Nc3cccc(F)c3)N(CCc3ccncc3)C2=O)cc1", "note": "(stereo unspecified)", "inhibition": "1.18%"},
      {"compound": "CCCSC(=S)NC1CCS(=O)(=O)C1", "note": "(stereo unspecified)", "inhibition": "100% (active)"},
      {"compound": "COCCNC(=O)C(c1ccc(O)cc1)N(C(=O)CCC(=O)Nc1nccs1)c1ccc(C)cc1", "note": "(stereo unspecified)", "inhibition": "-10.6%"},
      {"compound": "O=C(Nc1ccccc1C(=O)N1CCCCCC1)c1ccccc1Cl", "inhibition": "4.51%"},
      {"compound": "O=C(c1ccccc1Oc1ccccc1)N1CCN(c2ccc(F)cc2)CC1", "inhibition": "10.2%"},
      {"compound": "CC(C)CNC(=O)COC(=O)/C=C/c1ccccc1[N+](=O)[O-]", "inhibition": "4.47%"},
      {"compound": "CCCn1nc(Oc2nc(NC(C)C)nc(N(C)C)n2)ccc1=O", "inhibition": "7.02%"},
      {"compound": "O=C(CN1CCN(C/C=C/c2ccccc2)CC1)Nc1ccc(F)cc1F", "inhibition": "77.3% (active)"},
      {"compound": "O=C(NCC1CCN(Cc2ccccc2Cl)CC1)Nc1cccc(Cl)c1", "inhibition": "76.4% (active)"},
      {"compound": "O=S(=O)(c1ccccc1)c1nc(-c2ccccc2F)oc1NCc1cccnc1", "inhibition": "0.99%"},
      {"compound": "Cc1ccc(-c2nn(-c3ccccc3)cc2/C=C/C(=O)Nc2cccc(S(N)(=O)=O)c2)cc1", "inhibition": "-2.89%"},
      {"compound": "Cc1occc1C(=O)Nc1nnc(C2CCCCC2)s1", "inhibition": "7.17%"},
      {"compound": "CN(C)c1ccc(/C=N/Nc2cc(N3CCOCC3)nc(N3CCOCC3)n2)cc1", "inhibition": "-7.95%"},
      {"compound": "O=c1[nH]c(N2CCN(Cc3ccc4c(c3)OCO4)CC2)nc2c1CCCC2", "inhibition": "0.88%"},
      {"compound": "Cc1ccc(Cl)c(NC(=O)CN2CCN(C=O)CC2)c1", "inhibition": "-1.88%"},
      {"compound": "Cc1ccc(C)n1C(Cc1ccccc1)C(=O)O", "note": "(stereo unspecified)", "inhibition": "-7.64%"},
      {"compound": "O=C(Cc1c(F)cccc1Cl)Nc1ccc(-n2cnnn2)cc1", "inhibition": "1%"},
      {"compound": "CN(C)c1ccc(C(CC(=O)O)C(=O)O)cc1", "note": "(stereo unspecified)", "inhibition": "-3.91%"},
      {"compound": "COc1ccc(N(CC(=O)N/N=C/c2cccs2)S(=O)(=O)c2ccc(OC)c(OC)c2)cc1", "inhibition": "3.63%"},
      {"compound": "Nc1nnnn1CC(=O)N/N=C/c1ccc(-c2cccc(Cl)c2)o1", "inhibition": "-9.69%"},
      {"compound": "O=C(CSc1nc2ccc(Nc3nc(N4CCOCC4)nc(N4CCOCC4)n3)cc2s1)NCc1ccco1", "inhibition": "66% (active)"},
      {"compound": "N#C/C(=C/c1ccc(N2CCCCC2)o1)C(=O)NCCc1c[nH]c2ccccc12", "inhibition": "0.13%"},
      {"compound": "Cc1ccc(N=Nc2c(C)[nH]n(-c3ccccc3)c2=O)cc1", "inhibition": "-5.3%"},
      {"compound": "Cc1ccc(NC(=O)Nc2nnc(-c3ccncc3)s2)cc1", "inhibition": "12.8%"},
      {"compound": "Cc1ccc(NC(=O)c2oc(=O)c3ccccc3c2-c2ccccc2)c(C)c1", "inhibition": "55.8% (active)"},
      {"compound": "CCOc1ccc(CN2CCCN(C)CC2)cc1", "inhibition": "54.1% (active)"},
      {"compound": "O=C(Cc1ccc(F)cc1)N1CCN=C1SCc1cccc([N+](=O)[O-])c1", "inhibition": "46.3%"},
      {"compound": "Cc1nnc(NC(=O)/C=C/c2ccco2)s1", "inhibition": "21.5%"},
      {"compound": "Cc1ccccc1OCC(O)CN1CCN(c2ccccn2)CC1", "note": "(stereo unspecified)", "inhibition": "3.89%"},
      {"compound": "OC1CSc2nc3ccccc3n2C1", "note": "(stereo unspecified)", "inhibition": "0.82%"},
      {"compound": "CN1C(=O)/C(=C\\c2cc(Br)cs2)c2ccccc21", "inhibition": "13.9%"},
      {"compound": "Cc1cccc(CC(=O)N2CCN=C2SCc2ccc([N+](=O)[O-])cc2)c1", "inhibition": "88.4% (active)"},
      {"compound": "CCC(C(=O)OCCN(CC)CC)c1ccccc1", "note": "(stereo unspecified)", "inhibition": "-7.09%"},
      {"compound": "COCCCNC(=O)CNC(=S)N(Cc1cc(OC)c(OC)c(OC)c1)C1CCCC1", "inhibition": "-3.29%"},
      {"compound": "CCCCC(=O)Nc1nc(C)c(-c2csc(Nc3ccc(Cl)cc3)n2)s1", "inhibition": "27%"},
      {"compound": "CCC(C)(C)n1nnnc1C(c1cccs1)N1CCN(c2nc3ccccc3s2)CC1", "note": "(stereo unspecified)", "inhibition": "81.4% (active)"},
      {"compound": "S=C(NCCc1ccccc1)N1CCn2cccc2C1c1ccncc1", "note": "(stereo unspecified)", "inhibition": "81.9% (active)"},
      {"compound": "O=C(CN1CCN(S(=O)(=O)/C=C/c2ccccc2)CC1)Nc1ccc(N2CCOCC2)cc1", "inhibition": "7.17%"},
      {"compound": "CCN1CCN(Cc2c(O)ccc3c(=O)c(-c4ccc(OC)c(OC)c4)c(C(F)(F)F)oc23)CC1", "inhibition": "99.8% (active)"},
      {"compound": "COc1ccc(OC)c(CNC(=O)c2cc(=O)[nH]c3ccc(S(=O)(=O)N4CCCC4)cc23)c1", "inhibition": "-4.76%"},
      {"compound": "COc1ccc(Cc2nnc(NC(=O)c3cc(OC)c(OC)c(OC)c3)s2)cc1OC", "inhibition": "-2.97%"},
      {"compound": "N#Cc1cccc(NC(=O)CCC2CCCC2)c1", "inhibition": "5.79%"},
      {"compound": "C=CCOc1c(CNn2cn[nH]c2=S)cccc1OC", "inhibition": "25.5%"},
      {"compound": "CCOC(=O)c1cc2c(=O)n3ccccc3nc2n(CC(C)C)c1=NC(=O)c1c(-c2c(F)cccc2Cl)noc1C", "inhibition": "98.8% (active)"},
      {"compound": "Cc1ccc(N(C(=O)c2sc(C)nc2C)C(C(=O)NC(C)(C)C)c2ccncc2)cc1", "note": "(stereo unspecified)", "inhibition": "-0.8%"},
      {"compound": "COc1cccc(/C=N/Nc2cc(C)nc(-c3ccccc3O)n2)c1O", "inhibition": "71.2% (active)"},
      {"compound": "O=C(NCc1cccnc1)c1cccnc1Sc1ccc(Cl)cc1", "inhibition": "84.6% (active)"},
      {"compound": "CC(C)(C)OC(=O)N/N=C/c1cn(-c2ccccc2)nc1-c1cccnc1", "inhibition": "21.8%"},
      {"compound": "Cc1cc(C)nc(Nc2ncn[nH]2)n1", "inhibition": "-7.12%"},
      {"compound": "COc1ccccc1NC(=O)CCSc1nnc(-c2ccc(O)cc2)o1", "inhibition": "-3.54%"},
      {"compound": "CCN(C(=O)Cc1nc(N)n[nH]1)C1(C(=O)Nc2ccccc2)CCCCC1", "inhibition": "-8.2%"},
      {"compound": "Cc1ccc(Cc2nc(-c3cccc(C)c3)no2)cc1", "inhibition": "-3.66%"},
      {"compound": "Cc1cc(C)c2[nH]c(=O)c(C(c3nnnn3Cc3ccc4c(c3)OCO4)N3CCCC3)cc2c1", "note": "(stereo unspecified)", "inhibition": "27.4%"},
      {"compound": "O=C(NC1CC1)c1ccc(-c2ccccc2)cc1", "inhibition": "6.37%"},
      {"compound": "COc1ccc(C(=O)Nc2ccc(S(=O)(=O)NC(C)C)cc2)cc1", "inhibition": "-3.72%"},
      {"compound": "O=C(O)Cc1ccc(NCc2ccccc2Cl)cc1", "inhibition": "-1.01%"},
      {"compound": "Cc1cccc(C(=O)Nc2nnc(Cc3c[nH]c4ccccc34)s2)c1", "inhibition": "19.2%"},
      {"compound": "COc1ccc(CN2CN(C3CCCC3)CSC2=S)cc1", "inhibition": "5.66%"},
      {"compound": "CC(=O)Nc1ccc(OCCC[n+]2cccc(C(=O)[O-])c2)cc1", "inhibition": "0.17%"},
      {"compound": "COC(=O)C1CCN(C(=O)c2cc(=O)[nH]c3ccccc23)CC1", "inhibition": "-2.57%"},
      {"compound": "O=[N+]([O-])c1ccc2[nH]c3c(c2c1)CCCC3O", "note": "(stereo unspecified)", "inhibition": "-1.72%"},
      {"compound": "CN(C)S(=O)(=O)c1cccc(C(=O)Nc2cccnc2)c1", "inhibition": "-3.68%"},
      {"compound": "Cc1ccc(C2CC(c3cccc(NS(C)(=O)=O)c3)=NN2S(C)(=O)=O)cc1", "note": "(stereo unspecified)", "inhibition": "10.8%"},
      {"compound": "CCNC(=O)c1ccc(OCC(=O)Nc2ccc(F)cc2)c(OC)c1", "inhibition": "0.66%"},
      {"compound": "Cc1ccc(Cl)cc1NC(=O)c1ccccn1", "inhibition": "-2.2%"},
      {"compound": "COc1ccc(C2CC(c3cccs3)=NN2C(=O)CSc2nncs2)cc1OC", "note": "(stereo unspecified)", "inhibition": "8.19%"},
      {"compound": "O=C(Nn1cnc2ccccc2c1=O)c1ccc([N+](=O)[O-])cc1Cl", "inhibition": "-9.04%"},
      {"compound": "CC(C)CCN1CCN(C/C=C/c2ccco2)CC1CCO", "note": "(stereo unspecified)", "inhibition": "5.83%"},
      {"compound": "CC(c1ccco1)N(C(=O)c1ccc(S(=O)(=O)N2CCCCC2)cc1)c1ccccn1", "note": "(stereo unspecified)", "inhibition": "89.7% (active)"},
      {"compound": "O=C(/C=C/c1ccccc1Cl)Nc1ccc(S(=O)(=O)Nc2ncccn2)cc1", "inhibition": "-5.22%"},
      {"compound": "Nc1nc2n(n1)C(c1ccco1)CC(c1ccc(Cl)c(Cl)c1)N2", "note": "(stereo unspecified)", "inhibition": "-1.56%"},
      {"compound": "O=C(N/N=C/c1cc([N+](=O)[O-])ccc1O)/C(=C\\c1cccs1)NC(=O)c1ccccc1", "inhibition": "85.6% (active)"},
      {"compound": "O=C(CCc1ccccc1)Nc1nn[nH]n1", "inhibition": "-3.55%"},
      {"compound": "c1ccc(-c2nnc(N3CCOCC3)c3ccccc23)cc1", "inhibition": "14%"},
      {"compound": "CCc1ccccc1NC(=O)CN(C)C(=O)COc1ccc(C)nc1[N+](=O)[O-]", "inhibition": "57.1% (active)"},
      {"compound": "OC1CCCN(c2ncnc3c2nnn3Cc2c(F)cccc2Cl)C1", "note": "(stereo unspecified)", "inhibition": "-5.48%"},
      {"compound": "c1nnc2c3c4c(sc3ncn12)CCC4", "inhibition": "-5.73%"},
      {"compound": "O=C(NCC1COc2ccccc2O1)C1(c2ccccc2)CCCC1", "note": "(stereo unspecified)", "inhibition": "4.71%"},
      {"compound": "Cc1ccc(S(=O)(=O)Nc2nc(N)n(-c3ccccc3)n2)cc1", "inhibition": "-11%"},
      {"compound": "Cc1ccc(OCC(=O)Nc2ccccc2Sc2ccc(Cl)cc2)c([N+](=O)[O-])n1", "inhibition": "7.6%"},
      {"compound": "CC(=O)N/N=C/c1cc2c(cc1[N+](=O)[O-])OCO2", "inhibition": "-2.52%"}
    ]}
  ]
}
